PubChem BioAssay (NCATS)
“And” between values parts separate entries of the source, which are not always exact repeats. Equal values may be shown once. Unmarked numbers belong to inactive results. Results filed as inconclusive are left out. Where a call stands in place of a potency, no number is given. The source made the active and inactive calls. Unless noted, calls come from the whole dose curve; as a rule, active = well fitted curve in the direction sought with a large enough effect; inconclusive = small, poorly fitted or top-dose-only effect, or another doubt; inactive = no such curve, though single readings can be large; an effect the other way counts as inactive or inconclusive.

Tests used:
[1] = molecular target: Beta-2 adrenergic receptor (Homo sapiens) (UniProt P07550); assay: qHTS validation assay of beta-arrestin-biased ligands of beta2-adrenergic receptor (AID 485366)
Summary of the method: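 Tango cells expressing recombinant beta2-AR and beta-arrestin with tTA-driven luciferase, in DMEM with 1% FBS. Compounds were titrated up to 46 microM for 18 hr at 37 degrees C. Luminescence was read 15 min after substrate; curves were fitted and class-assigned.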

[2] = molecular target: ATP-dependent 6-phosphofructokinase (Trypanosoma brucei brucei) (UniProt O15648); assay: qHTS Validation Assay to Find Inhibitors of T. brucei phosphofructokinase (AID 485368); note: potency is the fitted concentration of half-maximal effect
Summary of the method: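 Activity was read as ADP production by luminescence (ADP-Glo) after 45 min at room temperature. The enzyme was 1.25nM PFK in 0.1M TEA pH 8.0 with 0.5 mM F6P, 0.1mM ATP and 5 mM MgCl2. Compounds were titrated up to 57 uM and % activity normalized to no-enzyme and full-enzyme controls.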

[3] = Quantitative high throughput screen for delayed death inhibitors of the malarial parasite plastid, 48 hour incubation (AID 488752); note: nearly all actives have a fitted effect of over 65% in size
Summary of the method: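 Erythrocytes infected with firefly luciferase-expressing P. falciparum (2% hematocrit, 0.1% parasitemia) cultured with compound for 48 h at 37 C, 5% CO2, in RPMI 1640/0.5% Albumax. Growth inhibition read as loss of luminescence.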

[4] = molecular target: Thioredoxin reductase 1, cytoplasmic (Rattus norvegicus) (UniProt O89049); assay: qHTS Assay for Substrates of Mammalian Selenoprotein Thioredoxin Reductase 1 (TrxR1) (AID 488772);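 note: NADPH fluorescence in the first read after selenite addition and not the 8 min delta; series mostly up to about 57 µM; a drop in NADPH fluorescence below the no-compound background marks a TrxR1 substrate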
Summary of the method: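 Quantitative HTS in Tris-HCl buffer at pH 7.5 with EDTA and Tween-20, using rat TrxR1, 400 uM NADPH and 400 uM selenite (final). A fall in initial NADPH fluorescence relative to background marked substrate behaviour.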

[5] = molecular target: Thioredoxin reductase 1, cytoplasmic (Rattus norvegicus) (UniProt O89049); assay: qHTS Assay for Inhibitors of Mammalian Selenoprotein Thioredoxin Reductase 1 (TrxR1) (AID 488773); conditions: Potency: inhibition;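 note: drop in NADPH fluorescence over an 8 min run after selenite addition; series mostly up to about 57 µM; nearly all actives have a fitted effect of over 40% in size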
Summary of the method: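 Steps: enzyme (90 nM) plus NADPH (400 uM final), 5 min at ~22 deg C; compound added, 15 min; selenite (400 uM final) added; fluorescence followed for 8 min. Concentration-response curves derived from the normalized delta values.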

[6] = molecular target: Flap endonuclease 1 (Homo sapiens) (UniProt P39748); assay: qHTS Validation Assay for the Inhibitors of Human Flap endonuclease 1 (FEN1) (AID 488816)
Summary of the method: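 FEN1, dispensed as a 10 nM reagent, was preincubated with pin-transferred compounds for 15 min at room temperature before substrate was added (50 nM final). Plates were read at 0 and 15 min, and a four-parameter Hill equation was fitted to the concentration-response data.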

[7] = molecular target: M-phase phosphoprotein 8 (Homo sapiens) (UniProt Q99549); assay: qHTS Validation Assay for Inhibitors for MPP8 Chromodomain Interactions with Methylated Histone Tails (AID 488949); note: nearly all actives have a fitted effect of over 55% in size; note: potency is the fitted concentration of half-maximal effect
Summary of the method: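 AlphaScreen read-out: streptavidin donor and nickel chelate acceptor beads (final 10 ug/mL), 30 min in the dark at RT. Complex of 50 nM MPP8 and 50 nM b-H3(1-18)K9me3 peptide had been exposed to compounds for 30 min beforehand.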

[8] = molecular target: Transient receptor potential cation channel subfamily V member 1 (Homo sapiens) (UniProt Q8NER1); assay: HTS Assay for Compounds that Act as Enhancers of the Vanilloid Receptor 1 (AID 488979)
Summary of the method: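 TRPV1-expressing cells loaded with Fluo-8 calcium dye; compounds added and calcium influx read kinetically for 3 min (agonist phase), then capsaicin at EC20 added and read 2 min more for enhancement. Fluorescence ex 480/em 520 nm.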

[9] = molecular target: Thyrotropin receptor (Homo sapiens) (UniProt P16473); assay: qHTS Assay for Antagonists of the Thyroid Stimulating Hormone Receptor (AID 488980); note: series mostly up to about 58 µM
Summary of the method: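 TSHR-HEK293 cells; 70 uM RO 20-1724 PDE inhibitor; compound + EC80 TSH (4 nM final); anti-cAMP cryptate antibody/cAMP-d2 in lysis buffer, 30 min RT; HTRF 665/620 nm read.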

[10] = molecular target: D(1A) dopamine receptor (Homo sapiens) (UniProt P21728); assay: HTS Assay for Allosteric Agonists of the Human D1 Dopamine Receptor: Primary Screen for Agonists (AID 488981)
Summary of the method: (§1)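 Tetracycline-induced HEK293 T-REx cells force-coupled to calcium signalling were incubated overnight at 30 C and dye-loaded at room temperature. Calcium flux over 180 s after compound addition flagged agonists; a further 180 s read after EC20 dopamine flagged potentiators.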

[11] = molecular target: D(1A) dopamine receptor (Homo sapiens) (UniProt P21728); assay: HTS Assay for Allosteric Agonists of the Human D1 Dopamine Receptor: Primary Screen for Potentiators (AID 488982)
Summary of the method: as §1

[12] = molecular target: D(1A) dopamine receptor (Homo sapiens) (UniProt P21728); assay: HTS Assay for Allosteric Agonists of the Human D1 Dopamine Receptor: Primary Screen for Antagonists (AID 488983);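 note: calcium flux response to an EC80 dopamine challenge measured with no-wash dye; nearly all actives have a fitted effect of over 65% in size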; note: potency is the fitted concentration of half-maximal effect
Summary of the method: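 Tetracycline-induced HEK293 T-REx D1 line, force-coupled to calcium flux, read with no-wash calcium dye. Compound added after 10 s baseline, read 180 s for agonism, then EC80 dopamine added and read a further 180 s.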

[13] = Validation screen for small molecules that induce genotoxicity in human embryonic kidney (HEK293T) cells expressing luciferase-tagged ELG1 (AID 493106)
Summary of the method: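 HEK293T cells expressing luciferase-tagged ELG1, 2,000 cells/well, exposed to compound 16 hr at 37 °C, 5% CO2. Luciferase read after ONE-Glo, 30 min at room temperature; increased signal indicates genetic stress.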

[14] = molecular target: ATPase family AAA domain-containing protein 5 (Homo sapiens) (UniProt Q96QE3); assay: Validation screen for small molecules that inhibit ELG1-dependent DNA repair in human embryonic kidney (HEK293T) cells expressing luciferase-tagged ELG1 (AID 493107); note: nearly all actives have a fitted effect of over 70% in size; note: potency is the fitted concentration of half-maximal effect
Summary of the method: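 HEK293T cells expressing luciferase-tagged ELG1, 2,000 per well, treated with 5-fluorouridine plus compound for 16 h at 37 C. ONE-Glo luminescence after 30 min at room temperature reports ELG1 reporter level.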

[15] = molecular target: Thyrotropin-releasing hormone receptor (Homo sapiens) (UniProt P34981); assay: qHTS for Small Molecule Agonists and Allosteric Enhancers of Human TRH Receptor: Validation Screen for Agonists (AID 493127;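 active = calcium activation more than 3 SD above the typical response in the agonist read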); conditions: TRH receptor agonist cell assay; at 2 µM; hits give high values
Summary of the method: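 TRHR cells loaded with fluo-8 calcium dye; FDSS kinetic fluorescence (Ex 480/Em 530) read at 1 s/cycle after 23 nL compound addition. Agonist-mode calcium response recorded before the 10 nM TRH (EC20) addition.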

[16] = molecular target: Methanococcus maripaludis chaperonin (MmCpn) (UniProt Q6LX38); assay: High-Throughput Screening for Modulators of Cytosolic Chaperonin Activity: MmCpn Primary Screen (AID 488978);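 note: 50 nM MmCpn enzyme hydrolysing 30 µM ATP at 37 °C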
Summary of the method: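 ADP formation read by HTRF Transcreener, 665/590 nm emission after 320 nm excitation. Enzyme: archaeal chaperonin at 50 nM final; substrate ATP 30 uM final; 10 min, 37C, after 5 min compound preincubation at RT.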

[17] = molecular target: Chromobox protein homolog 1 (Homo sapiens) (UniProt P83916); assay: qHTS Validation Assay for Inhibitors of HP1-beta Chromodomain Interactions with Methylated Histone Tails (AID 488953); note: nearly all actives have a fitted effect of over 50% in size; note: potency is the fitted concentration of half-maximal effect
Summary of the method: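 HP1-beta (50 nM) preformed 30 min with biotinylated H3(1-18)K9me3 peptide (50 nM) in PBS pH 7.4, 0.01% Tween-20. Compounds added for 30 min at room temperature. Complex disruption read by AlphaScreen with streptavidin donor/nickel chelate acceptor beads (10 ug/mL each).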

Sequence of Methanococcus maripaludis chaperonin (MmCpn) (Q6LX38 1-543): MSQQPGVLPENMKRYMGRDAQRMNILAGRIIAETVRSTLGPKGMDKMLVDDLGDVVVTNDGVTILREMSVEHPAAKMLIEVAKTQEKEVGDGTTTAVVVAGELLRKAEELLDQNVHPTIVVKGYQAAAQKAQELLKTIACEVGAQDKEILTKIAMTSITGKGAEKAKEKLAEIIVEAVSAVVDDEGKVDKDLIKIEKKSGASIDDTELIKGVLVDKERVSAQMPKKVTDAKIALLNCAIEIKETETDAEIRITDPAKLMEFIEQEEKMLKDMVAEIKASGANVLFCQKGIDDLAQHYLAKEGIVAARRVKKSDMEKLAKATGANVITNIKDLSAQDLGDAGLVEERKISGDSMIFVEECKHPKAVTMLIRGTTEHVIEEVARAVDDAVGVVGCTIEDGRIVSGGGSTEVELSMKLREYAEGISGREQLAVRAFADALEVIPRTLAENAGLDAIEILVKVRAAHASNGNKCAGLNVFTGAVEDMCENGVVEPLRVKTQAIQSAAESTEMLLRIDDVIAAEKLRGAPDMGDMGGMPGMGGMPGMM
Sequence of Thyrotropin-releasing hormone receptor (Homo sapiens) (P34981 whole entry, looked up): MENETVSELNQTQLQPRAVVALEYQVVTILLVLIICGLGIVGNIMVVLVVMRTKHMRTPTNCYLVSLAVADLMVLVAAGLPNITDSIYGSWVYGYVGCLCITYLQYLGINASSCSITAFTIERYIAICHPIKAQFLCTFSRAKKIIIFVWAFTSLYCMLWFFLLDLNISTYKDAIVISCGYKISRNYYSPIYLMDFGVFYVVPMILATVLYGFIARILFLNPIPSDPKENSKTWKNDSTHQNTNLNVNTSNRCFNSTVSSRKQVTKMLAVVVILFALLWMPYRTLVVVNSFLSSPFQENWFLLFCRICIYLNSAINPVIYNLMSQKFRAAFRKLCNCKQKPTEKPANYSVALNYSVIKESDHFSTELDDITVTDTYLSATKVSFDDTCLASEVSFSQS
Sequence of M-phase phosphoprotein 8 (Homo sapiens) (Q99549 whole entry, looked up): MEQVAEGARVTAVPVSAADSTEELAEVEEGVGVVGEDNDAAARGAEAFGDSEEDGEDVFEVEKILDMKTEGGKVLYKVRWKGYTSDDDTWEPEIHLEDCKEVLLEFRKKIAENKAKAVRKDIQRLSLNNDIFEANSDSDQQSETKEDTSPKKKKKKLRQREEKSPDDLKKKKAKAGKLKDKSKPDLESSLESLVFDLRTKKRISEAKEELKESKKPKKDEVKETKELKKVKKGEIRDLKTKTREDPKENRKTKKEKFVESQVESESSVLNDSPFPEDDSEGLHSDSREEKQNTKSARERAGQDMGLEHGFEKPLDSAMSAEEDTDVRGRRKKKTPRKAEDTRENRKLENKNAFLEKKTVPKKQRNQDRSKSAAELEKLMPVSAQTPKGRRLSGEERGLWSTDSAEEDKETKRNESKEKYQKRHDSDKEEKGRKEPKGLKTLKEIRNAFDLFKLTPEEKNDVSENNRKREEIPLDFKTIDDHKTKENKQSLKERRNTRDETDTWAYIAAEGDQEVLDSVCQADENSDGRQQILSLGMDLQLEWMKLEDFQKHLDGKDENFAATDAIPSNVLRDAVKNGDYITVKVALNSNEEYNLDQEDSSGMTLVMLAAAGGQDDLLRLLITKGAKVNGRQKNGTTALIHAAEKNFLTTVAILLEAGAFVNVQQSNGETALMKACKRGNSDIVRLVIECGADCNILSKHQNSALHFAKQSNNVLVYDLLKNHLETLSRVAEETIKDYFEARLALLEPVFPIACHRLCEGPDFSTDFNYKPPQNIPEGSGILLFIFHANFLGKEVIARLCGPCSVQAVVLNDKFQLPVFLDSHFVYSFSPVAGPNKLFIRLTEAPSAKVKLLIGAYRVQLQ
Sequence of Transient receptor potential cation channel subfamily V member 1 (Homo sapiens) (Q8NER1 whole entry, looked up): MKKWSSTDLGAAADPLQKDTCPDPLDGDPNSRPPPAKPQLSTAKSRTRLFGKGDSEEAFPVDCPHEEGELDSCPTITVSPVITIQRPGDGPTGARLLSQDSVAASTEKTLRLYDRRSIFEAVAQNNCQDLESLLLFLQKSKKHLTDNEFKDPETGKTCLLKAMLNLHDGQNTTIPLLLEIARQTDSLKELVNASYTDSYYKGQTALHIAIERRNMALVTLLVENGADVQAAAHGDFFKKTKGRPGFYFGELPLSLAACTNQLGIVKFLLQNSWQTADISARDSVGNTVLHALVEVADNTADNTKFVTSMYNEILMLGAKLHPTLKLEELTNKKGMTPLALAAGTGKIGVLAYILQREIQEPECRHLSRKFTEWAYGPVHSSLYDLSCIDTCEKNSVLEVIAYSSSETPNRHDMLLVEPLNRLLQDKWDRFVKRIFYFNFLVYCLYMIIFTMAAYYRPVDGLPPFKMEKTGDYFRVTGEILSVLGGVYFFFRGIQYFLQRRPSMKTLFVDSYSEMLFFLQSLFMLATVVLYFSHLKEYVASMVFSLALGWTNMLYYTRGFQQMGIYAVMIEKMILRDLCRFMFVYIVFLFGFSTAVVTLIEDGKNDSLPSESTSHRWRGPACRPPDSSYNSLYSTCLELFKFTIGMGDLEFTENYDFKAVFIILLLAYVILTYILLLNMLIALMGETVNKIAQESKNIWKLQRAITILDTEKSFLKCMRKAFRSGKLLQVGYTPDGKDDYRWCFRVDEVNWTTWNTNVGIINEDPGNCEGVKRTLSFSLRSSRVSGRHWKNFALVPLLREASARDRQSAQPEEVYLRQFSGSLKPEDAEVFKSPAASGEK
Sequence of ATP-dependent 6-phosphofructokinase (Trypanosoma brucei brucei) (O15648 whole entry, looked up): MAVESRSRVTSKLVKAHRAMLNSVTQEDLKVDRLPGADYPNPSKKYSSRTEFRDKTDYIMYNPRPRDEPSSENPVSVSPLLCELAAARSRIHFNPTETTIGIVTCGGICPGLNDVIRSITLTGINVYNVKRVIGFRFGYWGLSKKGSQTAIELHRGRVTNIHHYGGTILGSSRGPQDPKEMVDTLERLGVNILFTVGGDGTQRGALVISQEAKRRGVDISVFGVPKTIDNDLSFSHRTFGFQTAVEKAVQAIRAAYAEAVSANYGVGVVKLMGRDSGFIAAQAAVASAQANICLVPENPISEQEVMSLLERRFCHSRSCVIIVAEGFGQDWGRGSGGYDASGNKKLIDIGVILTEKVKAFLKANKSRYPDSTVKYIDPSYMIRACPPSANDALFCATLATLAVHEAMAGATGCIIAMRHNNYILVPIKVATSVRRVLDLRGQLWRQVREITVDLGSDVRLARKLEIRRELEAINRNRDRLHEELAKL
Sequence of Beta-2 adrenergic receptor (Homo sapiens) (P07550 whole entry, looked up): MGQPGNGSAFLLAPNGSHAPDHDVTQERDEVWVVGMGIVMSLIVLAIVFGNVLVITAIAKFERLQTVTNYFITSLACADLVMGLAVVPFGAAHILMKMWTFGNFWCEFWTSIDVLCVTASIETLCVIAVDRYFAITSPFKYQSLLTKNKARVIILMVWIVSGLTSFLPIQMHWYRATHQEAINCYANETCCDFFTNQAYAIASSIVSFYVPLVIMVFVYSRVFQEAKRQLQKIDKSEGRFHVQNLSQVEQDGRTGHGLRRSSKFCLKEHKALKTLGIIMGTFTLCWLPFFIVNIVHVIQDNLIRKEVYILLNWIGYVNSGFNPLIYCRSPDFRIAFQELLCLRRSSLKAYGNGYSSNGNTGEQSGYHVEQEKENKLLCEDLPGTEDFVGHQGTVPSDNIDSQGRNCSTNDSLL
Sequence of Chromobox protein homolog 1 (Homo sapiens) (P83916 whole entry, looked up): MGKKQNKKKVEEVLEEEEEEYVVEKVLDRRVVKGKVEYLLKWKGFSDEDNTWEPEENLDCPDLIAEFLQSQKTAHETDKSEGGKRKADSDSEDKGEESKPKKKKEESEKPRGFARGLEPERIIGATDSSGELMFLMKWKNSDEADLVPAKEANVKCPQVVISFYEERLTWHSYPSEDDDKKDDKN
Sequence of Thioredoxin reductase 1, cytoplasmic (Rattus norvegicus) (O89049 whole entry, looked up): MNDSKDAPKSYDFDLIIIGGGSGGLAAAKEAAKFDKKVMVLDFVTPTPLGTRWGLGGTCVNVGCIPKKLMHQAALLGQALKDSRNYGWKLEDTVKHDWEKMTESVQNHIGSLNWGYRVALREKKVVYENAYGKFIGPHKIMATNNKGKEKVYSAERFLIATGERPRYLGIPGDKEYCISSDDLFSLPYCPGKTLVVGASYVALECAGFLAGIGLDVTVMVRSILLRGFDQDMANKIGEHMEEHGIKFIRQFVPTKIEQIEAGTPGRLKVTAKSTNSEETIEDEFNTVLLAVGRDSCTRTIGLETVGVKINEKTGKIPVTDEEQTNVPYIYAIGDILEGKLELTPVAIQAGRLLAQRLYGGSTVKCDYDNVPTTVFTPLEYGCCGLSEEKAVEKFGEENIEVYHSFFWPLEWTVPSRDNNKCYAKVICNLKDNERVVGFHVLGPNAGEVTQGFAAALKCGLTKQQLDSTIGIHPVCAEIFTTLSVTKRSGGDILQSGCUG
Sequence of Thyrotropin receptor (Homo sapiens) (P16473 whole entry, looked up): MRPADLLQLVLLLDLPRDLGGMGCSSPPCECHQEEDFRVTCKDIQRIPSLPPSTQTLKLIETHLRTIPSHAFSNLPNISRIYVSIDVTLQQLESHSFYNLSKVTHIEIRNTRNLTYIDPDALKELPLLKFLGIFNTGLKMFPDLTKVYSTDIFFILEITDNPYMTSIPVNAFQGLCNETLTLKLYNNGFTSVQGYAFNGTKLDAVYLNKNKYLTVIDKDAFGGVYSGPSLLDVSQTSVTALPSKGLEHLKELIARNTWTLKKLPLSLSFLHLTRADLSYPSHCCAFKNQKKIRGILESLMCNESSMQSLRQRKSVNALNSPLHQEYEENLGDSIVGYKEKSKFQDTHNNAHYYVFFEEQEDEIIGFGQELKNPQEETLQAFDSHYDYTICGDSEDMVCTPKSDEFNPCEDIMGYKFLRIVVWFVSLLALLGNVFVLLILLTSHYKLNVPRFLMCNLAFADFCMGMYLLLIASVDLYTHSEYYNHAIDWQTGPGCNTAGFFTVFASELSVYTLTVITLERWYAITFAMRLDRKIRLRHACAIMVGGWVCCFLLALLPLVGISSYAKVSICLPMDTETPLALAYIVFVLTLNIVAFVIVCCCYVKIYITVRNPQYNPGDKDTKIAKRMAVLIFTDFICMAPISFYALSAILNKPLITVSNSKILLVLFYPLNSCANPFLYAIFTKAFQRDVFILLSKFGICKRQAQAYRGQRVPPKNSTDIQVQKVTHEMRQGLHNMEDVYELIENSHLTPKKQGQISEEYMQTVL

## CC(=O)N[C@@H](Cc1c[nH]c2ccccc12)C(=O)OCc1cc(C(F)(F)F)cc(C(F)(F)F)c1
[1]
  outcome: inactive
[2]
  Potency: inactive
[3]
  Potency: inactive
[4]
  outcome: inactive
[5]
  Potency: inactive
[6]
  Potency: inactive
[7]
  Potency: inactive
[8]
  outcome: inactive
[9]
  outcome: inactive
[10]
  Potency: inactive
[11]
  Potency: inactive
[12]
  Potency: inactive
[13]
  Potency: inactive
[14]
  Potency: inactive
[15]
  activation: 2.62%

## C=CCN1CCc2cc(O)c(O)cc2C(c2ccccc2)C1 (centres undefined)
[1]
  outcome: inactive
[2]
  Potency: inactive
[4]
  outcome: inactive
[5]
  Potency: inactive
[6]
  Potency: inactive
[7]
  Potency: inactive
[16]
  outcome: inactive
[8]
  outcome: inactive
[9]
  outcome: inactive
[10]
  Potency: inactive
[11]
  Potency: inactive
[13]
  Potency: inactive
[14]
  Potency: inactive
[15]
  activation: 1.38%

## N#C/C(=C\c1ccc(O)c(O)c1)C(=O)NCCc1ccccc1
[1]
  outcome: inactive
[2]
  Potency: 15.1 µM (active)
[4]
  outcome: inactive
[6]
  Potency: inactive
[7]
  Potency: 11.2 µM (active) and 18.9 µM (active)
[17]
  Potency: 10 µM (active)
[16]
  outcome: inactive
[8]
  outcome: inactive
[9]
  outcome: inactive
[10]
  Potency: inactive
[11]
  Potency: inactive
[12]
  Potency: inactive
[14]
  Potency: inactive
[15]
  activation: 0.438%

## Brc1c(Br)c(Br)c2[nH]cnc2c1Br
[1]
  outcome: inactive
[2]
  Potency: inactive
[4]
  outcome: inactive
[5]
  Potency: inactive
[6]
  Potency: inactive
[7]
  Potency: inactive
[17]
  Potency: inactive
[16]
  outcome: inactive
[10]
  Potency: inactive
[13]
  Potency: inactive
[14]
  Potency: 4.61 µM (active)

## O=C(O)CCC/C=C\C[C@@H]1[C@@H](/C=C/[C@H](O)C2Cc3ccccc3C2)[C@@H](F)C[C@@H]1O
[1]
  outcome: inactive
[2]
  Potency: inactive
[4]
  outcome: inactive
[5]
  Potency: inactive
[6]
  Potency: inactive
[16]
  outcome: inactive
[10]
  Potency: inactive
[11]
  Potency: inactive
[12]
  Potency: inactive
[13]
  Potency: inactive
[14]
  Potency: inactive

## CN(C)CCCc1cc(C(=O)Nc2ccc(-c3ccncc3)cc2)ccc1O
[1]
  outcome: inactive
[2]
  Potency: inactive
[4]
  outcome: inactive
[5]
  Potency: inactive
[6]
  Potency: inactive
[7]
  Potency: inactive
[16]
  outcome: inactive
[10]
  Potency: inactive
[11]
  Potency: inactive
[13]
  Potency: inactive
[14]
  Potency: inactive

## CSC(=N)N
[1]
  outcome: inactive
[2]
  Potency: inactive
[3]
  Potency: inactive
[4]
  outcome: inactive
[5]
  Potency: inactive
[6]
  Potency: inactive
[7]
  Potency: inactive
[17]
  Potency: inactive
[10]
  Potency: inactive
[11]
  Potency: inactive
[12]
  Potency: inactive
[13]
  Potency: inactive
[14]
  Potency: inactive

## CCN(c1nc(N)c(C(=O)N=C(N)N)nc1Cl)C(C)C
[1]
  outcome: inactive
[2]
  Potency: inactive
[3]
  Potency: inactive
[4]
  outcome: inactive
[5]
  Potency: inactive
[6]
  Potency: inactive
[16]
  outcome: inactive
[8]
  outcome: inactive
[9]
  outcome: inactive
[10]
  Potency: inactive
[11]
  Potency: inactive
[13]
  Potency: inactive
[14]
  Potency: inactive
[15]
  activation: 2.31%

## N[C@H](C(=O)O)[C@H](Cc1ccccc1)C(=O)O
[1]
  outcome: inactive
[2]
  Potency: inactive
[4]
  outcome: inactive
[5]
  Potency: inactive
[6]
  Potency: inactive
[7]
  Potency: inactive
[17]
  Potency: inactive
[16]
  outcome: inactive
[10]
  Potency: inactive
[11]
  Potency: inactive
[12]
  Potency: inactive
[13]
  Potency: inactive
[14]
  Potency: inactive

## NC1CONC1=O (centres undefined)
[1]
  outcome: inactive
[2]
  Potency: inactive
[3]
  Potency: inactive
[4]
  outcome: inactive
[6]
  Potency: inactive
[7]
  Potency: inactive
[17]
  Potency: inactive
[16]
  outcome: inactive
[8]
  outcome: inactive
[9]
  outcome: inactive
[10]
  Potency: inactive
[11]
  Potency: inactive
[12]
  Potency: inactive
[13]
  Potency: inactive
[14]
  Potency: inactive

## O=S(=O)(c1cccc2c(Cl)cccc12)N1CCCNCC1
[1]
  outcome: inactive
[2]
  Potency: inactive
[3]
  Potency: inactive
[4]
  outcome: inactive
[6]
  Potency: inactive
[7]
  Potency: inactive
[17]
  Potency: inactive
[16]
  outcome: inactive
[9]
  outcome: inactive
[10]
  Potency: inactive
[11]
  Potency: inactive
[12]
  Potency: inactive
[13]
  Potency: inactive

## Nc1ccc(CCNc2ncnc3c2ncn3C2OC(CO)C(O)C2O)cc1 (centres undefined)
[1]
  outcome: inactive
[2]
  Potency: inactive
[3]
  Potency: inactive
[4]
  outcome: inactive
[5]
  Potency: inactive
[6]
  Potency: inactive
[17]
  Potency: inactive
[16]
  outcome: inactive
[8]
  outcome: inactive
[9]
  outcome: inactive
[10]
  Potency: inactive
[11]
  Potency: inactive
[12]
  Potency: inactive

## CCCn1c(=O)c2[nH]c(C3CCCC3)nc2n(CCC)c1=O
[1]
  outcome: inactive
[2]
  Potency: inactive
[3]
  Potency: inactive
[4]
  outcome: inactive
[6]
  Potency: inactive
[7]
  Potency: inactive
[17]
  Potency: inactive
[16]
  outcome: inactive
[8]
  outcome: inactive
[9]
  outcome: inactive
[10]
  Potency: inactive
[11]
  Potency: inactive
[12]
  Potency: inactive
[13]
  Potency: inactive
[15]
  activation: -3.88%

## Cc1nc2n(c(=O)c1CCN1CCC(c3noc4cc(F)ccc34)CC1)CCCC2O (centres undefined)
[1]
  outcome: inactive
[2]
  Potency: inactive
[4]
  outcome: inactive
[5]
  Potency: inactive
[7]
  Potency: inactive
[17]
  Potency: inactive
[11]
  Potency: inactive
[12]
  Potency: 1 µM (active)
[13]
  Potency: inactive
[14]
  Potency: inactive

## N[C@@H](Cc1ccc(F)cc1)C(=O)O
[1]
  outcome: inactive
[2]
  Potency: inactive
[4]
  outcome: inactive
[5]
  Potency: inactive
[17]
  Potency: inactive
[8]
  outcome: inactive
[9]
  outcome: inactive
[10]
  Potency: inactive
[11]
  Potency: inactive
[12]
  Potency: inactive
[13]
  Potency: inactive
[15]
  activation: 0.125%
